Among the data in PubChem BioAssay (NCI) are growth values, retold here.

Test systems include NCI-H23 lung; NCI-H226 lung; NCI-H322M lung; HOP-62 NSCLC; NCI-H460 lung; HOP-92 NSCLC; NCI-H522 lung; A549/ATCC NSCLC; 786-0 renal; COLO 205 colon.
Holding throughout (test): NCI-60 one-dose screen, 48 h (100 = growth as untreated, 0 = no growth, -100 = all killed)
Conditions in all cases: 10 µM unless noted

About 83,000 compounds went through this panel and 20% of them were active in at least one assay; those are over-represented in the sample as a whole.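 Cells were grown in 96-well plates and exposed to the test compound at a single concentration for 48 hours; results are reported as percent growth, with values below 10 considered active.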 Unmarked numbers belong to inactive results. Calls of active or inactive are those of the source.

For the compound `CC(C)(C)c1nc(-c2cccc(NS(=O)(=O)c3c(F)cccc3F)c2F)c(-c2ccnc(N)n2)s1`, the growth in the assay on NCI-H23 lung is 63.6%; with NCI-H226 lung it was 84.5%; in the assay on NCI-H322M lung it was 90.3%; with HOP-62 NSCLC, 77.1%; with NCI-H460 lung it was 74.4%; in the assay on HOP-92 NSCLC, 92.9%. Also, the growth in the assay with NCI-H522 lung is 57.5%; with A549/ATCC NSCLC it was 53.6%; in the assay on 786-0 renal, 91.9%; in the assay with COLO 205 colon it was -5.08% (active).

For `CO[C@H](C(=O)N[C@@H](CCCCNC(=O)OCc1ccccc1)C(=O)OC(C)(C)C)[C@@H]1Cc2cc3cc(OC4CC(OC5CC(O)C(O)C(C)O5)C(O)C(C)O4)c(C)c(O)c3c(O)c2C(=O)[C@H]1OC1CC(OC2CC(OC3CC(C)(O)C(O)C(C)O3)C(O)C(C)O2)C(O)C(C)O1` (stereo not given in full), the growth is -42.6% (active) with NCI-H23 lung; -75.5% (active) in the assay with NCI-H226 lung; 20.2% with NCI-H322M lung; -15% (active) in the assay with HOP-62 NSCLC; -17.6% (active) with NCI-H460 lung; -82.6% (active) in the assay on HOP-92 NSCLC. Also, the growth in the assay on NCI-H522 lung was -16% (active); with A549/ATCC NSCLC, -25.7% (active); in the assay with 786-0 renal, -89.8% (active); in the assay on COLO 205 colon, -20.7% (active).

For the compound `O=C(c1ccccc1)C(c1ccccc1)N1CCOCC1` (stereo not given), the growth with NCI-H23 lung was 96.9%; in the assay with NCI-H226 lung it was 94.8%; with NCI-H322M lung, 105%; in the assay on HOP-62 NSCLC, 94.7%; in the assay with NCI-H460 lung, 103%; with HOP-92 NSCLC it was 103%. Besides, the growth is 90.4% with NCI-H522 lung, 90.2% in the assay on A549/ATCC NSCLC, 104% in the assay with 786-0 renal and 109% in the assay with COLO 205 colon.

Regarding `Cc1cc(-c2cc(OC(=O)c3ccccc3)ccc2Cl)cc2nnc(Nc3ccc(OCCN4CCCC4)cc3)nc12`, the growth is 78.9% with NCI-H23 lung; 78.6% in the assay on NCI-H226 lung; 102% in the assay with NCI-H322M lung; 50.2% in the assay on HOP-62 NSCLC; 81.6% in the assay with NCI-H460 lung; 40.8% in the assay on HOP-92 NSCLC. Further, the growth in the assay on NCI-H522 lung is 49.2%; in the assay on A549/ATCC NSCLC it was 69.4%; in the assay with 786-0 renal it was 98.9%; with COLO 205 colon it was 62.8%.

Take `Cc1c(NC(=O)OC[C@@H]2COCCN2)cn2ncnc(Nc3ccc4c(cnn4Cc4cccc(F)c4)c3)c12`: the growth in the assay with NCI-H23 lung was -12.9% (active); in the assay on NCI-H226 lung, -1.69% (active); in the assay on NCI-H322M lung it was -1.86% (active); with HOP-62 NSCLC it was -25% (active); in the assay with NCI-H460 lung, 4.49% (active); in the assay with HOP-92 NSCLC, -12.7% (active). The growth in the assay with NCI-H522 lung was -30.4% (active); with A549/ATCC NSCLC, -9.38% (active); with 786-0 renal it was 0.0698% (active); in the assay on COLO 205 colon, -45.4% (active).

`Cc1cccc(Cl)c1NC(=O)c1cnc(Nc2cc(N3CCOCC3)cc(S(C)(=O)=O)c2)s1`: the growth is 81.5% with NCI-H23 lung; 66% with NCI-H226 lung; -6.54% (active) in the assay on NCI-H322M lung; 11.8% in the assay with HOP-62 NSCLC; 71.4% with NCI-H460 lung; -55.1% (active) with HOP-92 NSCLC. For the same compound, the growth in the assay with NCI-H522 lung was 7.33% (active); with A549/ATCC NSCLC, -0.245% (active); in the assay with 786-0 renal, 11.6%; in the assay on COLO 205 colon, -6.99% (active).

As for `C=CC(=O)N1CCC[C@@H](n2nc(-c3ccc(Oc4ccccc4)cc3)c3c(N)ncnc32)C1`, the growth is 95.3% in the assay with NCI-H23 lung; 45% in the assay on NCI-H226 lung; -1.22% (active) in the assay on NCI-H322M lung; 73.1% with HOP-62 NSCLC; 90% with NCI-H460 lung; 28.3% with HOP-92 NSCLC. The growth in the assay on NCI-H522 lung is 1.41% (active); in the assay on A549/ATCC NSCLC it was 46.6%; in the assay on 786-0 renal, 30.4%; in the assay on COLO 205 colon, 61.3%.

On to `Cc1[nH]c(/C=C2\C(=O)Nc3ccc(F)cc32)c(C)c1C(=O)NC[C@H](O)CN1CCOCC1`, for which the growth in the assay with NCI-H23 lung was 27.1%; in the assay on NCI-H226 lung it was 47.8%; in the assay on NCI-H322M lung it was 26.2%; in the assay with HOP-62 NSCLC, 25.7%; in the assay on NCI-H460 lung it was 19%; in the assay on HOP-92 NSCLC, 14.5%. Moreover, the growth with NCI-H522 lung was 45.4%; with A549/ATCC NSCLC, 27.4%; in the assay with 786-0 renal it was 35.6%; in the assay on COLO 205 colon, -8.22% (active).

With `CC(C)=CCc1cc2c(cc1O)C1=C(C(=O)C3=C(NCCS3(=O)=O)C1=O)C(C=C(C)C)O2` (stereo not given), the growth is 25.7% in the assay on NCI-H23 lung; 57.9% in the assay with NCI-H226 lung; 11.4% in the assay with NCI-H322M lung; 25.3% in the assay on HOP-62 NSCLC; 17.7% with NCI-H460 lung; 115% in the assay on HOP-92 NSCLC. For the same compound, the growth with NCI-H522 lung is -4.35% (active); in the assay with A549/ATCC NSCLC, 65.8%; in the assay with 786-0 renal, 58.7%; with COLO 205 colon, 29.4%.

`N#Cc1cc2[nH]c3ccc(OC(F)(F)F)cc3c2oc1=O`: the growth with NCI-H23 lung was 83.7%; in the assay with NCI-H226 lung, 82.4%; with NCI-H322M lung it was 93.5%; in the assay with HOP-62 NSCLC, 56.6%; with NCI-H460 lung it was 87.6%; in the assay with HOP-92 NSCLC, 104%. Moreover, the growth with NCI-H522 lung is 42.4%; in the assay on A549/ATCC NSCLC it was 91.3%; with 786-0 renal, 93.9%; in the assay with COLO 205 colon, 86.8%.

Regarding `Cn1cc(-c2ccc(F)c(C(F)(F)F)c2)nc1C1CCN(c2ncnc3[nH]ncc23)CC1`, the growth was 72.3% in the assay on NCI-H23 lung; 55.3% in the assay on NCI-H226 lung; 75.3% in the assay with NCI-H322M lung; 52.1% in the assay with HOP-62 NSCLC; 76.9% in the assay with NCI-H460 lung; 65.3% with HOP-92 NSCLC. In addition, the growth in the assay with NCI-H522 lung is 47.8%; in the assay with A549/ATCC NSCLC it was 50.4%; in the assay with 786-0 renal, 69.1%; in the assay on COLO 205 colon, 84.4%.

In the case of `Clc1ccc(C(Cn2ccnc2)OCc2ccsc2Cl)c(Cl)c1` (stereo not given), the growth in the assay with NCI-H23 lung was 37.9%; in the assay on NCI-H226 lung, 63%; in the assay on NCI-H322M lung, 88.2%; in the assay with HOP-62 NSCLC it was 73.6%; with NCI-H460 lung, 57.7%; in the assay with HOP-92 NSCLC, 28.7%. Moreover, the growth is 35.1% in the assay on NCI-H522 lung, 56.1% in the assay with A549/ATCC NSCLC, 55.6% in the assay on 786-0 renal and 62.9% in the assay with COLO 205 colon.

On to `CCCCn1c(C)nc2cc(Nc3nc(N4CCCCC4)nc4nc[nH]c34)ccc21`, for which the growth was 51.4% in the assay with NCI-H23 lung; 44.4% in the assay with NCI-H226 lung; 81.8% in the assay on NCI-H322M lung; 62.1% in the assay with HOP-62 NSCLC; 65.5% with NCI-H460 lung; -9.51% (active) in the assay on HOP-92 NSCLC. For the same compound, the growth in the assay with NCI-H522 lung was 52.6%; in the assay on A549/ATCC NSCLC, 48.4%; in the assay with 786-0 renal, 49.1%; in the assay with COLO 205 colon, 28.9%.
